Records with an inconclusive call do not appear. A call without a number means that no potency is given here. The source made the active and inactive calls. The call rests on the fitted dose curve.

This test in a line: qHTS for Inhibitors of Cell Surface uPA Generation: Wild-type Protective Antigen (WT-PrAg) Counterscreen for Cherry-picked Compounds. To be noted: cells, WT protective antigen toxicity counterscreen; series mostly up to 115 µM. (qHTS replaces the single test concentration by a dilution series.)
On to `Clc1ccc(C2=NN=C3COc4ccccc4N3C2)cc1`, for which the Potency entry is “inactive”.
As for `COc1cc2oc(=O)ccc2cc1[C@H](O)[C@@H](O)C(C)(C)O`, the Potency entry is “inactive”.
Consider `O=c1[nH]c(SCc2cccc(Cl)c2)nc2ccccc12`, for which the Potency entry was “inactive”.
Turning to `CCc1c(C)sc(NC(=S)N2CC(C)OC(C)C2)c1C(=O)OC` (stereo not drawn), the Potency entry is “inactive”.
Take `CCN(c1ccccc1)S(=O)(=O)c1ccc(NC(=O)c2ccco2)cc1`: the Potency result was “inactive”.
Regarding `Cn1c(C2CCCCC2)nc2cc(N)ccc21`, the Potency result was “inactive”.
In the case of `NC(=O)C1CCN(C(=O)c2cccc3ccccc23)CC1`, the Potency result is “inactive”.
The same measure for `COc1ccc(C2C(C(=O)c3ccc(C)o3)=C(O)C(=O)N2CC2CCCO2)cc1OC` (stereo not drawn): “inactive”; for `CCn1c(CNc2ccc(F)cc2)nnc1SCC(=O)Nc1ccccc1OC`: “inactive”; for `CC(OC(=O)c1cccc(-n2cnnn2)c1)C(=O)Nc1ccc(F)c(F)c1F` (stereo not drawn): “inactive”.
As for `CCOc1ncccc1C(=O)NCc1ccccc1Cl`, the Potency entry was “inactive”.
The same measure for `CCOc1ccc(OCC)c(NC(=O)c2ccc(CNc3c(N4CCCC4)c(=O)c3=O)cc2)c1`: “inactive”.
Take `COc1ccccc1N1CCN(C2CC(=O)N(c3ccccc3)C2=O)CC1` (stereo not drawn): the Potency result was “inactive”.
With `COc1cc(CN2CCN(c3ncccn3)CC2)cc(OC)c1`, the Potency result is “inactive”.
The same measure for `COC(C[C@H](O)[C@H](C)[C@@H](O)COCc1ccccc1)OC`: “inactive”; for `Cc1ccc(C2=NS(=O)(=O)N(C)C(C(=O)NC3CCCC3)=C2)cc1`: “inactive”; for `C[C@@]12C(=O)N(CC3CCCO3)CC(=O)N1[C@H]1c3cc(Cl)ccc3OC[C@@H]1[C@@H]2c1ccccc1` (stereo partly drawn): “inactive”.
As for `O=C(NC1CCCC1)c1nc2c(nnn2Cc2ccccc2Cl)c(=O)[nH]1`, the entry is “inactive”.

Source of the values: PubChem BioAssay AID720518 (National Center for Advancing Translational Sciences (NCATS), 2013).
